Tat transport = blocks Tat-dependent protein export in E. coli; 340,000 tested, 0.036% active; inhibition, % at 10 µM; E. coli MC4100 TorA-mCherry Tat export, fluorescence;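 active means mean replicate inhibition at least 50% and at least half of replicates individually reaching 50%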;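 further: exported cargo escapes ClpAP degradation while cytoplasmic cargo is degraded and loses fluorescence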
E coli growth-1 = counter-screen for AddAB inhibitors: E. coli growth inhibition; E. coli V3065 growth, OD600 absorbance, 18 h; inhibition, % at 11.9 µM; 330,000 tested, 0.27% active;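 active means inhibition above the campaign's mean inhibition across all tested compounds plus 3 SD, cut at about 9.9% in these data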;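 further: uninfected addAB+ strain grown without phage in ampicillin broth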
Calb FLC = C. albicans growth modulation with fluconazole. 300,000 tested, 0.57% active. C. albicans CaCi-2 (fluconazole-resistant clinical isolate) + fluconazole, Alamar Blue growth, 48 h. growth inhibition, % (concentration not given with the values);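 active means growth inhibition above about 58% in most replicates, limit read from the data, passing the limit was not always enough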;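 further: all wells also contain fluconazole at 8 µg/ml as a sub-toxic cotreatment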
phage Ecoli inh = E. coli growth loss with phage present. growth absorbance. inhibition, % at 11.9 µM. 360,000 tested, 0.26% active; in the data active means inhibition above about 11%
AddAB inh = less growth of phage-infected E. coli with AddAB; E. coli expressing H. pylori AddAB, absorbance growth; inhibition, % at 11.9 µM; 330,000 tested, 0.29% active; AID 435030; in the data active means inhibition above about 12%
E coli growth-2 = blocks Escherichia coli growth. 330,000 tested, 0.21% active. AID 1053175. OD600, 23 h; stronger effect = lower value. OD600 absorbance (test concentration not listed);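 active means OD600 absorbance below the run mean of sample wells minus 3.6 SD, in any replicate, cut at about 0.56 in these data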
AddAB confirm = confirmation screen: growth loss of phage-infected E. coli expressing H. pylori AddAB; shares compounds with AddAB inh; E. coli V3065 expressing H. pylori AddAB, T4 phage, OD; T4 phage with gene 2 nonsense mutations; inhibition, % at 11.9 µM; 880 tested, 64% active; AID 488942;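 active means mean inhibition above a set limit taken from the earlier primary screen, cut at about 13% in these data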;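 further: higher means less bacterial growth since AddAB block lets phage replicate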
RecBCD counter = AddAB counter-screen: growth loss of RecBCD+ E. coli infected with mutant T4 phage; E. coli V66 + mutant T4 phage, OD growth; 880 tested, 73% active; inhibition, % at 11.9 µM; shares compounds with AddAB inh; AID 488955;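 active means mean inhibition above the mean of solvent-only control wells plus 3 SD, cut at about 4% in these data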;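 further: optical density read after an 18 h incubation at 37 °C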
bact viab count = counter-screen: bacterial growth inhibition; bacterial viability, absorbance (AddAB counterscreen); 880 tested, 35% active; shares compounds with AddAB inh; inhibition, % at 11.9 µM; AID 488956; in the data active means inhibition above about 25%
RecBCD conf = confirmation: growth loss of phage-infected RecBCD+ E. coli (RecBCD inhibitor screen). 890 tested, 45% active. E. coli V66 + T4 2- phage, growth OD. inhibition, % at 11.9 µM. shares compounds with phage Ecoli inh. AID 651982;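 active means mean inhibition over triplicates exceeding the hit threshold derived in the original primary screen, cut at about 11% in these data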
Ecoli viability = counter-screen for RecBCD inhibitors: inhibitors of bacterial viability; E. coli viability, absorbance (OD) growth; 890 tested, 29% active; AID 651983; shares compounds with phage Ecoli inh; inhibition, % at 11.9 µM; in the data active means inhibition above about 20%;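 further: E. coli strain V66 grown with compound alone and no phage infection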
AddAB counter = growth loss of phage-infected AddAB E. coli, RecBCD counter-screen | inhibition, % at 11.9 µM | 890 tested, 45% active | E. coli expressing H. pylori AddAB + T4 phage, OD growth; gene 2 mutant T4, recBCD-deleted host | shares compounds with phage Ecoli inh;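 active means mean inhibition above the solvent-only control wells' mean plus 3 SD, cut at about 22% in these data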;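 further: higher means less bacterial growth from phage killing when AddAB is blocked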
Hits are given with their value; – = inactive; ? = inconclusive; · = not tested or not shown. An excerpt weighted towards active compounds, which were near 0.9% of everything screened.

SMILES	Tat transport	E coli growth-1	Calb FLC	phage Ecoli inh	AddAB inh	E coli growth-2	AddAB confirm	RecBCD counter	bact viab count	others
Cc1cc(C(C)(C)C)cc(C)c1CC1=NCCN1	–	10.0	–	–	14.3	–	53.0	–	–
NC(=O)c1ccsc1NC(=O)c1ccc([N+](=O)[O-])o1	–	88.3	·	20.8	96.5	0.2	99.8	19.5	68.0	RecBCD conf=13.3;Ecoli viability=–;AddAB counter=101.4
CCOc1ccccc1N1CCN(Cc2cccc(OC)c2O)CC1	–	–	–	–	–	–	·	·	·
COc1ccc(-c2c[n+](CC(=O)N3c4ccccc4Sc4ccccc43)c3n2CCC3)cc1	–	–	–	–	–	–	·	·	·
CC(C)(C)c1cc(NCc2ccccn2)n2ncc(-c3ccc(Cl)cc3)c2n1	–	–	–	–	–	–	·	·	·
O=C(NCCCn1ccnc1)C(=O)NCC(c1ccco1)N1CCN(c2ccccc2)CC1 (stereo not drawn)	–	–	–	–	–	–	·	·	·
COc1ccc(C2=CC(=O)CC(c3ccc(OC)cc3)C2)cc1 (stereo not drawn)	–	10.4	–	–	15.8	·	–	–	–
CCCCCCCCn1ccc(=N)cc1	–	10.1	–	–	13.1	–	–	–	–
CCSc1nnc(NC(=O)c2cnccn2)s1	·	–	–	·	–	–	·	·	·
Cc1ccc(S(=O)(=O)Nc2ccc3c(c2)CC(=O)N(C(C)CO)CC(C)C(CN(C)Cc2ccc4c(c2)OCO4)O3)cc1 (stereo not drawn)	·	·	·	·	·	–	·	·	·
O=C(NC(CO)C(O)c1ccc([N+](=O)[O-])cc1)C(Cl)Cl (stereo not drawn)	–	85.4	·	72.5	78.6	0.0605	86.5	83.6	86.0	RecBCD conf=79.4;Ecoli viability=78.8;AddAB counter=73.7
Cc1cc(NN=Cc2ccncc2)nc2ccccc12	·	·	·	·	·	–	·	·	·
O=C(N[C@H](CO)[C@H](O)c1ccc([N+](=O)[O-])cc1)C(Cl)Cl	–	90.3	–	77.5	89.2	0.0455	87.4	86.2	84.5	RecBCD conf=86.0;Ecoli viability=87.6;AddAB counter=80.8
CCCN(CCC)c1ccc(C=NNC(=O)CN2CCOCC2)cc1	·	·	·	·	·	–	·	·	·
O=C(NCc1nc2ccccc2[nH]1)c1ccc(Cl)c(S(=O)(=O)N2CCCC2)c1	–	–	–	–	15.9	–	–	4.0	–
CCOC(=O)N1CCN(C(=O)CNC(=O)c2nn(-c3ccc(OC)cc3OC)c(=O)c3ccccc23)CC1	–	–	–	–	–	–	·	·	·
CO[C@@]1(NC(=O)C2SC(=C(C(N)=O)C(=O)O)S2)C(=O)N2C(C(=O)O)=C(CSc3nnnn3C)CS[C@@H]21 (stereo partly drawn)	–	97.1	·	100.5	97.0	·	101.1	100.9	101.2	RecBCD conf=102.6;Ecoli viability=104.8;AddAB counter=103.4
CC1CCN(Cc2c(C(=O)N/N=C/c3cc(Cl)ccc3O)nnn2-c2nonc2N)CC1	–	–	?	–	–	·	·	·	·
O=c1c(O)c(-c2cccs2)oc2ccccc12	–	24.8	–	12.5	22.7	–	–	10.8	–	RecBCD conf=–;Ecoli viability=–;AddAB counter=–
Cc1nc2sc(C(c3ccco3)N3CCN(C(c4ccccc4)c4ccccc4)CC3)c(O)n2n1 (stereo not drawn)	–	22.2	–	–	37.4	–	–	–	–
CCC(=O)Nc1cccc(C2=NOC3(C2)CC(C(N)=O)N(C(=O)c2ccccc2C(=O)c2ccccc2)C3)c1 (stereo not drawn)	·	·	·	·	·	–	·	·	·
O=C(Nc1ccccc1)Nc1cc(Cl)cc(Cl)c1	–	–	–	–	–	·	·	·	·
C=CCN(c1ccccc1)S(=O)(=O)c1cccc(C(=O)NNC(=O)c2ccccc2O)c1	–	–	–	–	12.2	–	–	–	–
CCc1ncc(C)[nH]1	·	–	–	–	–	·	·	·	·
CCc1cn(C2CC(O)C(CO)O2)c(=O)[nH]c1=O (stereo not drawn)	–	13.4	·	12.0	19.6	–	35.4	12.5	–	RecBCD conf=14.0;Ecoli viability=–;AddAB counter=31.0
SMILES	Tat transport	E coli growth-1	Calb FLC	phage Ecoli inh	AddAB inh	E coli growth-2	AddAB confirm	RecBCD counter	bact viab count	others
Cc1ccc(-c2nc3ccccc3c(=O)n2O)cc1	–	–	–	–	–	–	·	·	·
O=C1C=C(Nc2ccc(F)cc2)c2ccccc2C1=O	–	–	·	–	–	–	·	·	·
Cc1ccc(SCCC(=O)NN=Cc2cccnc2)cc1	·	·	·	·	·	–	·	·	·
COCCN=c1scc(-c2cccs2)n1/N=C/c1ccc(O)c(O)c1O	–	11.5	–	15.2	14.5	·	13.7	11.3	–	RecBCD conf=–;Ecoli viability=–;AddAB counter=–
CCCC[n+]1ccn(-c2nc3ccccc3nc2[N-]S(=O)(=O)c2ccccc2)c1	–	–	–	–	–	–	·	·	·
O=C(Nc1ccccc1N1CCCC1)c1ccc([N+](=O)[O-])o1	–	–	–	–	14.0	–	23.3	–	–
C=CCn1c(-c2ccc(N)cc2)nc2ccccc21	–	–	–	–	–	–	·	·	·
CN1CCN(C(c2ccc(Br)cc2)c2cc(Cl)c3cccnc3c2O)CC1 (stereo not drawn)	–	23.4	89.9	13.0	22.3	·	–	10.7	–	RecBCD conf=–;Ecoli viability=–;AddAB counter=–
CC1CN(C(C)CO)C(=O)c2cccc(NC(=O)C3CCCCC3)c2OC1CN(C)C(=O)Nc1ccc2c(c1)OCO2 (stereo not drawn)	·	·	·	·	·	–	·	·	·
Cc1cc2c(c(=O)n1Cc1ccccn1)C(c1ccc3c(c1)OCO3)C(C#N)=C(N)O2 (stereo not drawn)	–	–	–	–	–	–	·	·	·
O=C1NCC(c2ccccc2)N(CC2CCCCC2)C1=O (stereo not drawn)	·	·	·	·	·	–	·	·	·
CCc1nnc(NS(=O)(=O)c2ccc(NC(=S)Nc3ccc(F)cc3)cc2)s1	–	–	–	15.8	14.7	–	–	–	–	RecBCD conf=–;Ecoli viability=–;AddAB counter=–
CCCCCC(CC(=O)NO)C(=O)NC(C(=O)N1CCCC1CO)C(C)C (stereo not drawn)	–	22.4	·	24.9	21.8	–	19.2	24.1	–	RecBCD conf=18.2;Ecoli viability=–;AddAB counter=–
Cc1cc(C)nc(NN=Cc2cn[nH]c2-c2ccc(F)cc2)n1	·	·	·	·	·	–	·	·	·
Cc1cccc(N(C)S(=O)(=O)c2cccc3nsnc23)c1	–	–	–	–	14.3	–	–	–	–
O=C1NCCCc2c1oc1ccc(O)cc21	–	98.5	–	–	100.2	–	–	–	–
CN1CCc2c(sc(NC(=O)c3ccc([N+](=O)[O-])o3)c2C(N)=O)C1	56.4	98.6	·	79.7	98.5	·	102.0	82.2	102.2	RecBCD conf=69.4;Ecoli viability=89.0;AddAB counter=102.8
O=C(CSc1ccc(-c2ccccn2)nn1)c1ccccc1	–	12.2	–	14.2	13.4	–	–	10.8	–	RecBCD conf=–;Ecoli viability=–;AddAB counter=24.4
CCCNC(=O)c1cn(CC)c2cc(N3CCN(C(=O)c4ccco4)CC3)c(F)cc2c1=O	–	57.7	–	–	94.0	0.0895	98.9	–	57.9

From PubChem BioAssay
